The results in this text go back to PubChem BioAssay.

Where “and” joins values, the source holds several entries; their conditions need not be identical. Equal entries are not always repeated. Calls of active or inactive are those of the source.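 Rule for the calls, unless noted: active = thallium flux through the channel raised or lowered by more than 3 SD from vehicle-only wells, actives on both sides; inactive = the rest.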

Experiment [1] is described as follows: Wnt pathway potentiators raising nuclear beta-catenin – imaging, WNT3A-conditioned medium, mouse C2C12, NPC library, primary screen (AID 1117326; in the data active = nuclear beta-catenin stimulation mostly above about 4.2%, no sharp cut-off; inactive = mostly below about 10%). As to conditions: stronger effect = higher value.
Experiment [2] in a line: stimulators of insulin release from INS-1E, primary screen, cell-based, 5 mM glucose, NPC library (AID 1117329;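 active = compound raises insulin release from rat beta cells at 5 mM glucose, no numeric limit stated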). The note with it: rat INS-1E insulin secretion, at 10 µM, stronger effect = higher value.
The nature of experiment [3]: growth inhibition of GSK3B-pretreated HCT116 cells – cell-based, CellTiter-Glo, 0.2 to 20 µM (AID 1117336;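 active = compounds lowering colon cancer cell viability after pretreatment blocking the GSK3B kinase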). As to conditions: HCT116 viability after GSK3B inhibitor, at 20 µM, stronger effect = higher value. (Cellular ATP, detected with luciferase, serves as a proxy for viable cell number.)
The nature of experiment [4]: inhibition of endothelial tube formation, primary screen, imaging, VEGF stimulated, CD31 staining, tube area, NPC library (AID 1117340;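 active = compound that reduces growth-factor-driven endothelial tube area in a mixed cell culture, no cutoff stated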). As to conditions: VEGF-stimulated ADSC/ECFC co-culture, at 10 µM, stronger effect = higher value.
Experiment [5] in a line: GLP1 release stimulators, primary, NCI-H716, NPC library (AID 1117341;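 active = compound raises GLP1 secretion from the human gut endocrine cells, with no numeric limit stated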). As to conditions: NCI-H716 cells, at 10 µM, stronger effect = higher value.
A short description of experiment [6]: HCT116 colon cancer cell growth inhibition, primary screen, CellTiter-Glo luminescence, NPC library (AID 1117342;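 active = compounds that lower survival of HCT116 colon cancer cells in the luminescence readout, no numeric limit stated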). The note with it: at 20 µM (top of the series).
The nature of experiment [7]: reduced SW480 viability measured with CellTiter-Glo, NPC library, primary (AID 1117343;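 active = compounds that lower viability of the colon cancer cells in the luminescence readout, with no numeric limit stated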). As to conditions: CellTiter-Glo luminescence; at 20 µM (top of the series).
A short description of experiment [8]: NPC library primary testing for decreased DLD-1 cell viability via CellTiter-Glo (AID 1117346;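 active = compounds that lower survival of DLD-1 colon cancer cells in the luminescence readout, no cutoff given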). As to conditions: DLD-1 viability, CellTiter-Glo luminescence; at 20 µM (top of the series).
The target in experiment [9] is 6-phosphogluconate dehydrogenase, decarboxylating (Homo sapiens) (UniProt P52209). Put plainly: inhibition of human phosphogluconate dehydrogenase – biochemical, recombinant enzyme, NADPH absorbance, primary screen (AID 1159550;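 active = at least 20% inhibition of 6-phosphogluconate dehydrogenase activity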). As to conditions: recombinant 6PGD, NADPH absorbance 341 nm; at 10 µM; stronger effect = higher value.
Sequence of 6-phosphogluconate dehydrogenase, decarboxylating (Homo sapiens) (P52209 whole entry, looked up): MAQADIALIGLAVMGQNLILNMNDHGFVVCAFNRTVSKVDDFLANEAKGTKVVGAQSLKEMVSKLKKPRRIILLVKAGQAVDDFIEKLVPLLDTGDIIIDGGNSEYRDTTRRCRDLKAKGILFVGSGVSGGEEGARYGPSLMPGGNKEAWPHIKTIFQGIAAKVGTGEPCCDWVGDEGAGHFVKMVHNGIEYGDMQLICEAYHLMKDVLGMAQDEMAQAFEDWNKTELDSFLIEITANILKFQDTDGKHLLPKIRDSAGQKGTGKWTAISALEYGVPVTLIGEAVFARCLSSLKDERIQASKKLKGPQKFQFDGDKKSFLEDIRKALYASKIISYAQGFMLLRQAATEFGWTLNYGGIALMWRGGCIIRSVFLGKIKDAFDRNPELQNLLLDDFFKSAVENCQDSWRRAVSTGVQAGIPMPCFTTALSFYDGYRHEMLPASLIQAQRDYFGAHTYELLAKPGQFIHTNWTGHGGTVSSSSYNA
Experiment [10] is described as follows: modulation of C. elegans fzo-1 (AID 1259413; call rule not given here;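 note: fzo-1 mutant C. elegans worms in liquid wells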). As to conditions: C. elegans fzo-1 modulator screen, mean read-out; stronger effect = higher value.
Experiment [11] is described as follows: EMT-state selective cytotoxicity in co-culture – imaging, PC-3E GFP, TEM4-18 mCherry, primary screen (AID 1345086;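 active = compounds killing one labelled cell type while sparing the other, by normalised counts and ratio limits, not self-fluorescent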;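 for all read-outs here: cells exposed to compound for 72 h before imaging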;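 for red/green cell ratio (normalised): normalised mesenchymal count divided by normalised epithelial count so high means epithelial killing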). The note with it: PC-3E GFP / TEM4-18 mCherry co-culture, imaging cell counts, at 1 µM; for red/green cell ratio (normalised): actives lie on both sides, counts scaled to control wells, 1 = unselective.
Experiment [12] in a line: MELAS cybrid and Rieske KO viability enhancers – cell-based, MELAS cybrids, Rieske KO mouse fibroblasts, CellTiter-Glo, primary screen (AID 1508586;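 active = mean z-score across replicates of 1.96 or higher in either the MELAS or the Rieske mutant cell line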;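 note: z relative to plate mean and SD of compound and empty wells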). The note with it: low glucose.
Experiment [13] concerns the target NAD(+) hydrolase SARM1 (Homo sapiens) (UniProt Q6SZW1). Put plainly: blocking NAD cleavage by SARM1 SAM-TIR – cell lysate, NAD-Glo luminescence (AID 1508614;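 active = compound whose remaining NAD level is above about 45 nM, limit read from the data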;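 note: higher remaining NAD means stronger inhibition of SARM1 NADase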). The note with it: SAM-TIR HEK293T lysate NADase, at 1 µM, stronger effect = higher value.
For experiment [14], the target named is Mitogen-activated protein kinase 7 (Homo sapiens) (UniProt Q13164). As to the kind of experiment: Gal4-ERK5 driven luciferase induction – cell-based, HTS, primary screen (AID 1508626;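 active = luciferase signal above three times the same-plate solvent-only control wells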;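 note: luciferase driven by Gal4-ERK5 fusion binding five Gal4 sites before minimal TATA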). The note with it: HeLa Gal4-ERK5 transactivation, 18 h, at 5 µM, stronger effect = higher value.
Sequence of Mitogen-activated protein kinase 7 (Homo sapiens) (Q13164 whole entry, looked up, the tested form may be a part): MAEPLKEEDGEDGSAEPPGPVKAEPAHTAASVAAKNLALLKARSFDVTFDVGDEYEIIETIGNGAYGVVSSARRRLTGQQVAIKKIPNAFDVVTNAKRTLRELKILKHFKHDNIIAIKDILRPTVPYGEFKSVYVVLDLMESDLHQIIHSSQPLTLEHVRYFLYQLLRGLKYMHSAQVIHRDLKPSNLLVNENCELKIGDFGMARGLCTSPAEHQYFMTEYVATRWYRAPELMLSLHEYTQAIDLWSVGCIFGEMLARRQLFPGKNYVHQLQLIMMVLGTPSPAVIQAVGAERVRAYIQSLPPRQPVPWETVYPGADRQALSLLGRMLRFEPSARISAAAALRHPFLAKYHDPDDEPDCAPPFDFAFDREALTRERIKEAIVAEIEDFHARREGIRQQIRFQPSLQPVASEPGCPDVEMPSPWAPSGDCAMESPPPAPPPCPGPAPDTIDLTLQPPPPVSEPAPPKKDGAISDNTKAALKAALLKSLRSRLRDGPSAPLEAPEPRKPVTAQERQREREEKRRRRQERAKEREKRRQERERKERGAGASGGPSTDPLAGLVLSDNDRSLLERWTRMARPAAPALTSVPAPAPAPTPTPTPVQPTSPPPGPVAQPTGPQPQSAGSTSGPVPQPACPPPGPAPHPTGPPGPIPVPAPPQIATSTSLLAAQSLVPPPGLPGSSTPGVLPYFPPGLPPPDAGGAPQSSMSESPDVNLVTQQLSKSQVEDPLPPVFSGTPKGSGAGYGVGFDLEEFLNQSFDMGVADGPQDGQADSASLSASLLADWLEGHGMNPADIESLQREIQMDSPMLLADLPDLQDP
The subject of experiment [15] is F380Y. As to the kind of experiment: BK channel mutant inhibitors and activators – cell-based, U2OS BacMam, thallium flux, beta subunits, selectivity assay, profiling panel (AID 1259406).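 Note: initial slope of Thallos dye fluorescence rise after thallium is added; log ratio against the mean of 0.3% DMSO vehicle wells on the same plate.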 As to conditions: U2OS BacMam BK variants, at 30 µM.
Experiment [16] has as its system F380Y/beta1. The description is as above. As to conditions: U2OS BacMam BK variants, at 30 µM.
In experiment [17] the test system is F380Y/beta2Delta. Described as above. The note with it: U2OS BacMam BK variants, at 30 µM.
Experiment [18] deals with F380Y/beta4. The experiment is described as above. The note with it: U2OS BacMam BK variants, at 30 µM.
Experiment [19] has as its target Calcium-activated potassium channel subunit alpha-1 (Homo sapiens) + Leucine-rich repeat-containing protein 26 (Homo sapiens) (UniProt Q12791+Q2I0M4). The description is as above. As to conditions: U2OS BacMam BK variants, F380Y/Slo1WT/gamma1, at 30 µM.
Setting [20] is: measured here: epithelial PC-3E GFP cell survival.
[21] abbreviates: measured here: mesenchymal TEM4-18 mCherry cell survival.
[22] abbreviates: MELAS cybrid survival, CellTiter-Glo 48 h, stronger effect = higher value.
The mark [23] stands for this setting: Rieske KO mouse fibroblast survival, CellTiter-Glo 72 h.

Sequence of NAD(+) hydrolase SARM1 (Homo sapiens) (Q6SZW1 whole entry, looked up, the tested form may be a part): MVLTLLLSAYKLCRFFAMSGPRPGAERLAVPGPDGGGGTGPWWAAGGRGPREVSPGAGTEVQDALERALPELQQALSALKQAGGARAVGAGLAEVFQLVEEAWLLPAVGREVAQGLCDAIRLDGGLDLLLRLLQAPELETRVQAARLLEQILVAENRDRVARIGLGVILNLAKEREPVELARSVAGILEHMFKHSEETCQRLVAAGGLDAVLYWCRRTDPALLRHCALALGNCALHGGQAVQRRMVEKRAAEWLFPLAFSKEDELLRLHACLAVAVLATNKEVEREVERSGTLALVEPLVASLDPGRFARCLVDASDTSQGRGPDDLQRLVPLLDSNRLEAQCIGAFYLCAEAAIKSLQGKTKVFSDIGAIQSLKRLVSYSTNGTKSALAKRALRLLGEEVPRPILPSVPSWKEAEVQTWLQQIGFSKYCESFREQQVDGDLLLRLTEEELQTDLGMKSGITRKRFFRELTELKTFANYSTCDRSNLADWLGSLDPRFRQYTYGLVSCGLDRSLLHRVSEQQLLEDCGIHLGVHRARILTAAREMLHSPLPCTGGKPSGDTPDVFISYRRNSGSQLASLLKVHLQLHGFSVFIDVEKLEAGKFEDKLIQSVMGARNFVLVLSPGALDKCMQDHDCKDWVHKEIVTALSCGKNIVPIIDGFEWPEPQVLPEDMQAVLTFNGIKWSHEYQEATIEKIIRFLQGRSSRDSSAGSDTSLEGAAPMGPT
Sequence of Calcium-activated potassium channel subunit alpha-1 (Homo sapiens) + Leucine-rich repeat-containing protein 26 (Homo sapiens) (Q2I0M4 whole entry, looked up, one chain of several): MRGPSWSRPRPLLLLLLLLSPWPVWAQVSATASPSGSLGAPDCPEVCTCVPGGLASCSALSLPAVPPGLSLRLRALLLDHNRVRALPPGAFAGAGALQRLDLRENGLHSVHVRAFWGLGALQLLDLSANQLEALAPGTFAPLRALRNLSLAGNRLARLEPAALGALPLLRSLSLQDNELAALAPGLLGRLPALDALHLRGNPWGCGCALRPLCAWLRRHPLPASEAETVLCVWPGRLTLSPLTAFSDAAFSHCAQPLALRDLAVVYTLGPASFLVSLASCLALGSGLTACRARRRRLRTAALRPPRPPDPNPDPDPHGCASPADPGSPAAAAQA

As to `CC(N=C(NC#N)Nc1ccncc1)C(C)(C)C` (centres undefined), the nuclear beta-catenin stimulation in experiment [1] (at 10 µM) is -0.6% (inactive); in [1] (stimulation, at 2 µM), -1.6%. In [2], the insulin secretion stimulation is 2.1% (inactive). For the same compound, the viability decrease in experiment [3] was -8.9% (inactive). Also, in [4], the tube area decrease is -9.6% (inactive). The GLP1 secretion stimulation in experiment [5] is -3.6% (inactive). Moreover, the inhibition of viability in experiment [6] was 12.1% (inactive). The figures for the viability decrease (inhibition) in experiment [7] and in [8] were -10.1% (inactive) and 5.8% (inactive), respectively. Moreover, the inhibition (commonly the change of the read-out against control, counted positive when it falls) in experiment [9] is -10.6% (inactive). In experiment [10], the mean signal is 282 (inactive). In addition, the red/green cell ratio (normalised) in [11] is 1.42 (inactive). Moreover, the normalised cell number was determined as 1.21 in experiment [11] (setting [20]) and 1.72 in experiment [11] (setting [21]). Besides, the z-score in [12] (setting [22]) was 0.121 (inactive) and 0.328 (inactive); in [12] (setting [23]), -0.266 and 0.371. Besides, in experiment [13], the remaining NAD is 10 nM (inactive). Moreover, the luciferase signal in [14] is 64 AU (inactive). The log fold change Tl+ flux in experiment [15] was -0.0323 (inactive); in experiment [16] it was 0.0184 (inactive); in [17], 0.0089 (inactive); in [18], 0.00227 (inactive); in experiment [19], -0.0269 (inactive).
For `Cc1ccc(S(=O)(=O)NC(=O)NN2CCCCCC2)cc1`, the nuclear beta-catenin stimulation in experiment [1] (at 10 µM) was 0.5% (inactive); in [1] (stimulation, at 2 µM), -0.9%. In addition, the insulin secretion stimulation in experiment [2] was 60.9% (active). The viability decrease in experiment [3] is -7% (inactive). Further, in [4], the tube area decrease is -13.2% (inactive). Further, the GLP1 secretion stimulation in experiment [5] was 1.4% (inactive). Besides, the inhibition of viability in experiment [6] is -14.9% (inactive). Also, the figures for the viability decrease (inhibition) in experiment [7] and in experiment [8] were -1.7% (inactive) and 4.8% (inactive), respectively. Moreover, in [9], the inhibition was 16.2% (inactive). In addition, in experiment [10], the mean signal is 286 (inactive). For the same compound, in experiment [11], the red/green cell ratio (normalised) was 1.04 (inactive). The normalised cell number in experiment [11] (setting [20]) turned out to be 1.09; in experiment [11] (setting [21]), 1.13. The z-score is -0.943 (inactive) and -0.476 (inactive) in experiment [12] (setting [22]); -0.174 and -0.295 in [12] (setting [23]). For the same compound, the remaining NAD in [13] was 10 nM (inactive). Moreover, in experiment [14], the luciferase signal was 144 AU (inactive). Also, the log fold change Tl+ flux is -0.0421 (inactive) in experiment [15]; 0.00805 (inactive) in [16]; -0.0238 (inactive) in [17]; -0.0504 (inactive) in experiment [18]; 0.0367 (inactive) in [19].
Consider `CCCCNC(=O)NS(=O)(=O)c1ccc(C)cc1`, for which the nuclear beta-catenin stimulation was 0.2% (inactive) in experiment [1] (at 10 µM) and 3.2% in [1] (stimulation, at 2 µM). In [2], the insulin secretion stimulation is 3.85% (inactive). In addition, the viability decrease in [3] is -5.6% (inactive). Besides, the tube area decrease in experiment [4] was 5.7% (inactive). The GLP1 secretion stimulation in experiment [5] was 6.7% (inactive). For the same compound, the inhibition of viability in experiment [6] was -6.5% (inactive). The viability decrease (inhibition) in experiment [7] was -6% (inactive); in experiment [8] it was -5.4% (inactive). Moreover, in experiment [9], the inhibition was -14.4% (inactive). Besides, the mean signal in experiment [10] was 261 (inactive). Moreover, the red/green cell ratio (normalised) in [11] was 1.12 (inactive). The normalised cell number in experiment [11] (setting [20]) turned out to be 1.03; in experiment [11] (setting [21]) it was 1.15. For the same compound, the z-score in experiment [12] (setting [22]) was -0.283 (inactive) and 0.394 (inactive) and 0.614 (inactive); in experiment [12] (setting [23]), -0.151 and -0.133 and 0.0575. Moreover, the remaining NAD in experiment [13] was 10 nM (inactive). In addition, the luciferase signal in [14] is 36 AU (inactive). Moreover, the log fold change Tl+ flux was -0.00894 (inactive) in experiment [15]; 0.0157 (inactive) in experiment [16]; 0.0378 (inactive) in experiment [17]; 0.00157 (inactive) in experiment [18]; -0.0258 (inactive) in experiment [19].
